Sfp PPTase inh = qHTS Assay for Inhibitors of Bacillus subtilis Sfp phosphopantetheinyl transferase (PPTase); Biochemical Sfp PPTase activity, qHTS; AID 1490, 2009; Potency, µM, without a hit: largest response in the series, negative = inhibition, usual class: inhibitors; 310,000 compounds, 3.5% hits;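 note: the enzyme is Sfp with the accession as filed and its product quenches rhodamine fluorescence; 0% = enzyme reaction without inhibitor and -100% = no enzyme wells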
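Compounds were incubated with enzyme (final 15 nM) for 15 min at room temperature before substrate addition started the reaction. Fluorescence at 525 nm excitation, 598 nm emission was recorded immediately and after 30 minutes.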
JMJD2A Tudor = qHTS Assay for Inhibitors of JMJD2A-Tudor Domain; Lysine-specific demethylase 4A (Homo sapiens), O75164; AlphaScreen JMJD2A-Tudor / H3K4me3 peptide binding; Potency, µM (series often up to 114 µM), for inactives: at the highest dose activity change, negative = inhibition, actives largely listed as inhibitors; 390,000 compounds, 4.4% hits; AID 504339, 2011; note: % is set by controls: 0 for no effect and ±100 for the full control effect; nearly all actives have a fitted effect of over 50% in size
G9a block = qHTS Assay for Inhibitors of Histone Lysine Methyltransferase G9a | G9a H3K9 monomethylation, AlphaScreen, 2 h | 350,000 compounds, 8.8% hits | Potency, µM (series often up to 102 µM), for the others: at the highest dose activity, negative = inhibition, hits mostly inhibitors | Histone-lysine N-methyltransferase EHMT2 (Homo sapiens), Q96KQ7; note: % is set by controls: 0 for no effect and ±100 for the full control effect; nearly all actives have a fitted effect of over 75% in size
Target sequence (Q96KQ7 913-1193 limits assumed): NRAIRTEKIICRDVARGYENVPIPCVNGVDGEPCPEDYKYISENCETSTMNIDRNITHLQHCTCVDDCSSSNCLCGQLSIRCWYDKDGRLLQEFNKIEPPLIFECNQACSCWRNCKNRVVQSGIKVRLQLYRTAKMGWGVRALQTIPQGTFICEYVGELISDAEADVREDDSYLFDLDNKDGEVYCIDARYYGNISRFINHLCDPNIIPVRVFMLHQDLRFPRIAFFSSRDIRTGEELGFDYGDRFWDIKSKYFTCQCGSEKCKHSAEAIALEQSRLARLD
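Signal arises when biotinylated H3K9 peptide, once monomethylated, bridges streptavidin donor and antibody-captured acceptor beads. Enzyme at 20 nM was preincubated 15 min with test compounds; peptide 500 nM and SAM 20 uM then reacted for 2 h.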
PLK1 PBD inh = qHTS for Inhibitors of PLK1-PDB (polo-like kinase 1 - polo-box domain): Primary Screen; Potency, µM, inactives show max response, negative = inhibition, actives largely listed as inhibitors; 360,000 compounds, 2.8% hits; Plk1 PBD binding of FITC phosphopeptide, fluorescence polarization; note: series mostly up to about 57 µM; % is set by controls: 0 for no effect and ±100 for the full control effect; nearly all actives have a fitted effect of over 65% in size
BAZ2B block = qHTS Assay for Inhibitors of BAZ2B. AlphaScreen BAZ2B-H3K14Ac peptide displacement. Potency, µM (series often up to 114 µM), for the others: top-dose activity change, negative = inhibition, most hits filed as inhibitors. AID 504333, 2011. Bromodomain adjacent to zinc finger domain protein 2B (Homo sapiens), Q9UIF8. 360,000 compounds, 4.4% hits; note: % is set by controls: 0 for no effect and ±100 for the full control effect; nearly all actives have a fitted effect of over 60% in size
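BAZ2B 50 nM plus b-H3(5-23)K14Ac 50 nM, PBS pH 7.4/0.01% Tween-20, 30 min RT; compound added (max 110 uM), 30 min RT; streptavidin donor/Ni-chelate acceptor beads 10 ug/mL final, 20 min dark; AlphaScreen read.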
HP1b chromo inh = HTS for Inhibitors of HP1-beta Chromodomain Interactions with Methylated Histone Tails. 390,000 compounds, 0.56% hits. Potency, µM (doses to about 114 µM), for inactives: at the top dose activity change, negative = inhibition, hits mostly inhibitors. AlphaScreen HP1-beta / biotin-H3K9me3 peptide binding. Chromobox protein homolog 1 (Homo sapiens), P83916; note: nearly all actives have a fitted effect of over 70% in size
Target sequence (P83916 whole entry, looked up): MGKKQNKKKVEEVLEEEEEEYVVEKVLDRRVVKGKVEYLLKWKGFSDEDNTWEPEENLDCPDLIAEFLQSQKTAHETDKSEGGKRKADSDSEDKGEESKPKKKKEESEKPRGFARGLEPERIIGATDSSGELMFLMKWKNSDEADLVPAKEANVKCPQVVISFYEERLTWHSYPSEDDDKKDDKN
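Compound inhibition of the preformed complex between 50 nM HP1-beta and 50 nM biotinylated H3K9me3 peptide was read by AlphaScreen. Buffer was PBS pH 7.4 with 0.01% Tween-20. Incubations ran 30 min at room temperature, with 10 ug/mL donor/acceptor beads.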
The depositor's hits bear a star; ? = inconclusive; . = not tested or not shown; ! = not active in a repeat; [ ] = another dose, or the depositor's remark. Most compounds without a hit are left out; they make up all but 12% or so of the library. Calls come from the whole dose curve; as a rule, active = well fitted curve in the direction sought with a large enough effect; inconclusive = small, poorly fitted or top-dose-only effect, or another doubt; inactive = no such curve, though single readings can be large; an effect the other way counts as inactive or inconclusive. Potency is the fitted concentration of half-maximal effect.

SMILES	Sfp PPTase inh	JMJD2A Tudor	G9a block	PLK1 PBD inh	BAZ2B block	HP1b chromo inh
Cc1ccc(S(=O)(=O)N2CCOCC2)cc1NC(=O)c1cc([N+](=O)[O-])ccc1N1CCOCC1	.	-25%	56µM*	-9%	-6%	-6%
Nc1ccc2nc(CCCCc3nc4ccccc4[nH]3)[nH]c2c1	-6%	?	35µM*	2%	?	2%
CCOC(=O)N1CCN(C(=O)c2ccc(CS(=O)c3cccc(C)c3)o2)CC1 (stereo not given)	.	.	.	-10%	.	.
Cc1ccc2c(c1)C(c1ccccc1)N(C(=O)COc1ccc(Cl)cc1Cl)CC(=O)N2 (stereo not given)	.	-21%	-9%[59 µM]	.	-17%	15%
OC(CNCC1CCCO1)Cn1c2ccc(Cl)cc2c2cc(Cl)ccc21 (stereo not given)	50µM*	-9%[57.1 µM]	0%[2.33 µM]	-18%	-35%	18%
COC(=O)c1c(NC(=O)CSc2ncn[nH]2)sc(C)c1C	.	-12%	4µM*	-12%	1%	15%
Fc1ccc(N=C2NN=C(c3cc(F)ccc3F)CS2)cc1	-9%	-28%	-11%[59 µM]	?	?	-21%
Cc1ccc(C)c(N2CCN(CCCNC(=O)Cn3cccc3C(=O)c3ccccc3C)CC2)c1	-1%	?	-39%	16%	-30%	-18%
CO/N=C/NC(=O)c1ccc([N+](=O)[O-])c(CS(=O)(=O)c2ccc(Cl)cc2)c1	10%	?	19%[59 µM]	3µM*	6%	-11%
Cc1ccc(NC(=O)CSc2sc3c(O)cc(=O)[nH]c3c2C#N)c(F)c1	?	-35%	?	?	?	41%
CCN1CCC(N(Cc2ccc3c(c2)OCO3)C(=O)Nc2cc(F)ccc2F)CC1	.	-22%	-40%[59 µM]	.	-15%	41%
CCCCCOc1ccccc1CN1C(=O)C(=O)c2cc(C)ccc21	.	18µM*	8.9µM*	.	6.3µM*	?
NC(=O)Cn1c(=O)n(CCc2ccccc2)c(=O)c2c3c(sc21)CCCC3	3%	-11%	-16%[59 µM]	-4%	2%	5%
O=S(=O)(NCCc1cn2ccccc2n1)c1ccc2c(c1)OCCO2	6%	-7%	-35%	-4%	6%	26%
CCOC(=O)c1cnc(-n2nc(C)cc2C)nc1Nc1ccc(C)cc1	2%	-22%	?	-2%	-9%	40%
Cc1ccc(S(=O)(=O)CCC(=O)Nc2nnc(-c3cccs3)o2)cc1	.	11µM*	-29%	-5%	?	36%
COc1ccccc1N1CCN(CCCNC(=O)c2cnn(-c3ccccc3)c2C2CCN(C(=O)OC(C)(C)C)CC2)CC1	.	-26%	-9%[59 µM]	.	1%[57.1 µM]	-14%
O=C(NC1CCCCCC1)c1cc(S(=O)(=O)N2CCCCC2)ccc1N1CCOCC1	-6%	-6%	11%	-3%	-3%	31%
N#C/C(=C/c1cccn1-c1cccc(C(=O)O)c1)c1ccc(Cl)cc1	9%	8.9µM*	?	30µM*	45µM*	?
O=C(/C=C/c1ccccc1Cl)c1cccnc1	32µM*	-19%	35µM*	?	-7%	22%
O=C(c1ccc(F)cc1)n1nc(-c2cccnc2)nc1NCc1ccc(F)cc1	.	1%	-3%[59 µM]	.	5%	60%
NC(=O)C1CCN(Cc2nc3cc(Cl)ccc3c(=O)[nH]2)CC1	-7%	-22%	7%[59 µM]	-2%	5%	2%
Cc1cc(/C(=N/O)C(C)(C)NO)ccc1Cl	-10%	20µM*	?	-6%	-8%	-18%
CC(=O)O[C@H]1C(=O)[C@@]2(C)[C@H]([C@H](OC(=O)c3ccccc3)[C@]3(O)C[C@H](OC(=O)[C@H](O)[C@@H](NC(=O)c4ccccc4)c4ccccc4)C(C)=C1C3(C)C)[C@]1(OC(C)=O)CO[C@@H]1C[C@@H]2O	50µM*!	-10%	7%[12.7 µM]	-15%	10%	26%
CCOc1ccc(CCNC(=O)Cc2ccc(NC(=O)N3CCSc4ncccc43)cc2)cc1	.	-8%	4%[59 µM]	.	-11%	41%
SMILES	Sfp PPTase inh	JMJD2A Tudor	G9a block	PLK1 PBD inh	BAZ2B block	HP1b chromo inh
COc1ccc(/C(O)=C2/C(=O)C(=O)N(CCN(C)C)C2c2ccc(C)cc2)cc1Cl (stereo not given)	-2%	-9%	89µM*	-4%	-6%	34%
CCC(CO)Oc1cc(NCc2ccccc2C(F)(F)F)c2ncn(C(C)C)c2c1 (stereo not given)	.	45µM*	.	-1%	.	?
CN(Cc1ccco1)c1nc(-c2cccnc2)nc2ccccc12	-10%	.	-1%[0.501 µM]	.	.	.
COc1ccc(CCNC(=O)CCc2ccc(S(=O)(=O)NCC(C)C)cc2)cc1OC	16%	-7%	13%	8%	1%	35%
O=C(O)CSc1cc(C(=O)c2ccccc2O)cn2c(=O)c3c4c(sc3nc12)CCCC4	?	35µM*	?	?	22µM*	71µM*
COc1cccc(OCc2nnc(SCC(=O)N3c4ccccc4Sc4ccc(Cl)cc43)o2)c1	11%	8%	28µM*	?	-6%	-17%
CCn1c(=O)c(C(=O)NCc2ccccc2)c(O)c2ccccc21	-9%	88%	.	-11%	51%	160%
CC(C)C(NC(=O)c1ccco1)C(=O)NC1CCCCCC1 (stereo not given)	1%	-10%	79µM*	-3%	-2%	38%
CCCCc1nc2ccccc2[nH]1	12%	-9%	8%	-11%	5%	7%
Cc1cc(C)cc(NC(=O)c2ccc3oc(=O)c(S(=O)(=O)c4ccc(F)cc4)cc3c2)c1	.	-16%	-26%[59 µM]	.	-14%	9%
COc1cccc(N2CCN(c3ncnc4c3c(-c3ccccc3)cn4-c3ccc(F)cc3)CC2)c1	.	-29%	-3%[59 µM]	.	-3%	16%
CC(C)c1nn2c(=O)cc(COC(=O)C3CCCCC3)nc2s1	.	-9%	12%[59 µM]	.	-3%	28%
Cc1ccccc1NC(=O)CSc1n[nH]c(-c2ccccn2)n1	?	3.5µM*	12%	3%	2.8µM*	60%
Oc1cccc(C(=S)N2CCN(Cc3ccccc3)CC2)c1	?	?	?	15µM*	-27%	?
O=C(CSc1nncn1-c1ccccc1)NC1CCCCC1	27%	-16%	-4%	-14%	-2%	12%
